Assay results as given in PubChem BioAssay AID651599 (National Center for Advancing Translational Sciences (NCATS), 2012).
Inconclusive results are not listed. Entries that show only a call come without a potency. Active and inactive are the calls of the source. The call rests on the fitted dose curve; in most records, active means well fitted inhibition curve with a large enough effect; inconclusive means small, poorly fitted or top-dose-only effect; inactive means no such curve, though single readings can be large or run the other way.

Each compound was assayed against Tumor susceptibility gene 101 protein (Homo sapiens) (UniProt Q99816) (assay: qHTS Assay for Iinhibitors of HIV-1 Budding by Blocking the Interaction of PTAP/TSG101: Hit Validation in TR assay). Settings: Tsg101 binding domain + Texas Red-labeled PTAP peptide, fluorescence polarization, 20 min; series mostly up to 57.5 µM.
Outline: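 Fluorescence polarization: Tsg101 binding domain (10 uM final) with Texas Red-labelled PTAP peptide (50 nM final) in HEPES pH 7.5, 0.15 M NaCl, Tween 20, EDTA, TCEP; 20 min binding at room temperature after compound addition.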
Potency means the concentration at half of the fitted maximal effect.

Sequence of Tumor susceptibility gene 101 protein (Homo sapiens) (Q99816 whole entry, looked up, the tested form may be a part): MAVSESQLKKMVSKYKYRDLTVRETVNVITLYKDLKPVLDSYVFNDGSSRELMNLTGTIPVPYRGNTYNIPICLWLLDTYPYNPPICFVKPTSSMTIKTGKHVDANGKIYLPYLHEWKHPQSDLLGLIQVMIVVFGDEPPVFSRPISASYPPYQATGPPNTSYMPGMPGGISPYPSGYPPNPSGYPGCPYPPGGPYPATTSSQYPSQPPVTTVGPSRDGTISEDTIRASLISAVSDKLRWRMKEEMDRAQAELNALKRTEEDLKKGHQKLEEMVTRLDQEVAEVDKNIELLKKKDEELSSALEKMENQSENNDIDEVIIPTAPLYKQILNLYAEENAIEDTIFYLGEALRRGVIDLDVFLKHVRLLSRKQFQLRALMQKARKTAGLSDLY

| Compound | Potency |
| --- | --- |
| COCCN(CCOC)Cc1c(O)ccc2c1O/C(=C\c1ccco1)C2=O | inactive |
| C/C(=N\NC(=O)CC#N)c1cc2ccc(O)cc2oc1=O | inactive |
| N#CC(C(=O)OC1CCCCC1)c1nc2ccccc2nc1N1CCOCC1 (centres undefined) | inactive |
| Cc1nc2ccccc2n2c(O)c(CC(=O)O)cc12 | inactive |
| O=C(NC1CCCC1)c1cccc2c1C(=O)c1ccc(N3CCCCC3)cc1S2(=O)=O | inactive |
| c1ccc2c(c1)CCCN2Cc1nnnn1CC1CCCO1 (centres undefined) | 18.3 µM (active) |
| O=C1CCNc2ccc(-c3ccccc3)cc21 | inactive |
| Nc1ccc2nc3c(=O)n(C4CCCCC4)c(=O)[nH]c3nc2c1 | inactive |
| CCOC(=O)C1CCCN(c2nc3ccccc3nc2C(C#N)C(=O)NCc2ccccc2)C1 (centres undefined) | inactive |
| CN1/C(=C\C=C2/C(=O)Oc3ccccc3C2=O)C(C)(C)c2ccccc21 | inactive |
| Cc1oc2cc(O)ccc2c(=O)c1-c1nncn1-c1ccccc1 | inactive |
| NC(=O)c1ccccc1NCC(=O)c1ccc(F)cc1 | inactive |
| CCC1(c2ccccc2)NC(=O)N(CC(=O)Nc2ccc(OC)nc2)C1=O (centres undefined) | inactive |
| CC(=O)Nc1ccc(N2C(=O)c3cccc4c(O)ccc(c34)C2=O)cc1 | inactive |
| O=C1c2cccc3c(O)ccc(c23)C(=O)N1Cc1ccccc1 | inactive |
| O=C1/C(=C/c2cccc(F)c2)Oc2cc(O)ccc21 | inactive |
| COc1cccc2c1C(=O)c1c(O)c3c(c(O)c1C2=O)CC(O)(C(C)=O)CC3OC1CC(O)C(O)C(C)O1 (centres undefined) | inactive |
| COc1ccc2ccccc2c1C(O)c1nccn1C (centres undefined) | inactive |
| CCCCCCN1C=CC=C/C1=C/C=C(C#N)C#N | inactive |
| C/C(=N/NC(=O)c1ccncc1)c1cc2ccc(O)cc2oc1=O | inactive |

| Compound | Potency |
| --- | --- |
| CC1=CC(=C(C#N)c2nc3ccccc3s2)C=C(C)N1c1ccc(F)cc1 | inactive |
| O=C(O)c1ccccc1-c1ccc(/C=C/c2cc(C(F)(F)F)[nH]c(=O)n2)o1 | inactive |
| Cc1ccc(OC(=O)c2ccc3nc(C)sc3c2)cc1 | inactive |
| O=C(NCc1ccco1)c1cccc2c1C(=O)c1ccc(N3CCC(Cc4ccccc4)CC3)cc1S2(=O)=O | inactive |
| N=C1/C(=C/c2coc3ccccc3c2=O)C(=O)N=C2SC(c3ccco3)=NN12 | inactive |
| O=C1CCN2C=Nc3cccc4ccc1c2c34 | inactive |
| COc1ccc2c(C#N)c3ccccn3c2c1 | inactive |
| O=c1[nH]c(-[n+]2ccccc2)c(/C=N/NC([S-])=Nc2ccccc2)s1 | inactive |
| O=C(O)c1ccccc1C1=Nc2ccc(O)cc2Oc2cc(O)ccc21 | inactive |
| Cc1cccc(-n2c(O)c(C=Nc3ccc4c(c3)OCO4)c3ccccc3c2=O)n1 | inactive |
| O=C1Nc2ccc(F)cc2C12Nc1ccccc1-c1nnc(SCc3ccccc3F)nc1O2 (centres undefined) | inactive |
| O=C1Nc2ccc(F)cc2C12Nc1ccccc1-c1nnc(SCc3ccccc3)nc1O2 (centres undefined) | inactive |
| O=[N+]([O-])c1cc(Cl)cc(/C=N/n2cnnc2)c1O | inactive |
| C=CCOn1c(=O)c(-c2cc3ccccc3o2)[n+]([O-])c2ccccc21 | inactive |
| COc1ncnc2c1NC1=C(S2)C(=NCCC(=O)O)CC(C)(C)C1 | inactive |
| Cn1c2ccc(F)cc2c2nc3ccccc3nc21 | inactive |
| CCOC(=O)/C(C#N)=C\c1ccc(N2CCN(C/C=C/c3ccccc3)CC2)cc1 | inactive |
| CCC1CCCCN1C(=O)c1cc2cc(Br)ccc2oc1=O (centres undefined) | inactive |
| O=C(O)c1cc(O)c2c(c1)C(=O)c1cccc(O)c1C2=O | inactive |
